In test [1] the target is Serine/threonine-protein kinase pim-2 (Homo sapiens) (UniProt Q9P1W9). The following applies: at 1 µM.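 Note: each value is a mean of the inhibition measurements against the kinase.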
Test [2] concerns the target Serine/threonine-protein kinase pim-3 (Homo sapiens) (UniProt Q86V86). The following applies: at 0.1 µM.
Test [3] shares this target. The following applies: at 1 µM.
In test [4] the target is T1, MAP kinase-activated protein kinase 5 (Homo sapiens) (UniProt Q8IW41).
T1 sequence (whole entry): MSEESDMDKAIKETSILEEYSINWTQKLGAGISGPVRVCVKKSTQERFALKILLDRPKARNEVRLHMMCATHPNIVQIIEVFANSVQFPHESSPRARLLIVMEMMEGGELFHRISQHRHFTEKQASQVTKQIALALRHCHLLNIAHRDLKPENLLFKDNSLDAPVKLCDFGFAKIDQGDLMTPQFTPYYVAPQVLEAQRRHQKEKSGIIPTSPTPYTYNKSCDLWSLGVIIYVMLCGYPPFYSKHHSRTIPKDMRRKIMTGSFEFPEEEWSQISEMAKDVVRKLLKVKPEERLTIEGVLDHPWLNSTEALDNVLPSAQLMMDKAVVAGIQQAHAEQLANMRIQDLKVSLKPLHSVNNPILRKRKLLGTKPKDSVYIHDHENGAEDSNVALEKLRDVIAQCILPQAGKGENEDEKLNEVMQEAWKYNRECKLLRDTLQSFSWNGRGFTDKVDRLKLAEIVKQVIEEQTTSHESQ
The following applies: at 0.1 µM.

Test [5] has as its target T1, MAP kinase-activated protein kinase 5 (Homo sapiens). The following applies: at 1 µM.
For test [6], the target named is Serine/threonine-protein kinase SIK1 (Homo sapiens) (UniProt P57059). The following applies: at 0.1 µM.
For test [7] the target is unchanged. The following applies: at 1 µM.
The target of test [8] is Serine/threonine-protein kinase SIK2 (Homo sapiens) (UniProt Q9H0K1). The following applies: at 0.1 µM.
Test [9] has the same target. The following applies: at 1 µM.
For test [10], the target named is T2, Serine/threonine-protein kinase TBK1 (Homo sapiens) (UniProt Q9UHD2).
T2 sequence (whole entry): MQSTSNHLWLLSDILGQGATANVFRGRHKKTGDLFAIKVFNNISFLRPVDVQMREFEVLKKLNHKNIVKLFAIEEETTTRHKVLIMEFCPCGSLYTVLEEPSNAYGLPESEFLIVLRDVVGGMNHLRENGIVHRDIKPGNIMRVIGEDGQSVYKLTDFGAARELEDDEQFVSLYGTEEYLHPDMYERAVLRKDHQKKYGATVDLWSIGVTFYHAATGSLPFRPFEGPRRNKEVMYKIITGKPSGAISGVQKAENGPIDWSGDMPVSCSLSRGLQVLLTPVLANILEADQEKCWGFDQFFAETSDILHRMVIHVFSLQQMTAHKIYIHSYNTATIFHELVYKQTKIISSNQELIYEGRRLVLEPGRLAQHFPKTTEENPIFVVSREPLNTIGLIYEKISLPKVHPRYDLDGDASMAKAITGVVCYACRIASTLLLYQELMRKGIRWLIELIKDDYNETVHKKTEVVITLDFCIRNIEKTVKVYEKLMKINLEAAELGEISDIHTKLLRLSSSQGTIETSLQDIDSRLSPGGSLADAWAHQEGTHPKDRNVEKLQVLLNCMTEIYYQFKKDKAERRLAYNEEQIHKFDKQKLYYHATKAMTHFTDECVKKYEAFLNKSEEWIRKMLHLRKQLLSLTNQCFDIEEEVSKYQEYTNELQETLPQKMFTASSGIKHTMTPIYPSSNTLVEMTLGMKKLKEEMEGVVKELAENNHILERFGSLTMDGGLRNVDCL
The following applies: at 0.1 µM.

Test [11] deals with T2, Serine/threonine-protein kinase TBK1 (Homo sapiens). The following applies: at 1 µM.
Test [12] deals with T3, Testis-specific serine/threonine-protein kinase 1 (Homo sapiens) (UniProt Q9BXA7).
T3 sequence (whole entry): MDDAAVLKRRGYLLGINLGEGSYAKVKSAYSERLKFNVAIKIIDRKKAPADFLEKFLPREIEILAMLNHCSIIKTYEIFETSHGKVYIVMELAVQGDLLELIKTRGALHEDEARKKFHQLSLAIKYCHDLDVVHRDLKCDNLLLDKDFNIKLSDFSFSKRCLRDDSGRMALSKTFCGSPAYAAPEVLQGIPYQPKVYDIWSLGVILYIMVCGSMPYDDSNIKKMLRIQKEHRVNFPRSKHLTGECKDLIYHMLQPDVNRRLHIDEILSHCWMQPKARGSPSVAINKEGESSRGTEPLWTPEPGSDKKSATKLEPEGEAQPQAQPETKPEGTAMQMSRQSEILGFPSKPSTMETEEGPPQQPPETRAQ
The following applies: at 0.1 µM.

The target in test [13] is T3, Testis-specific serine/threonine-protein kinase 1 (Homo sapiens). The following applies: at 1 µM.
For test [14], the target named is T4, Testis-specific serine/threonine-protein kinase 2 (Homo sapiens) (UniProt Q96PF2).
T4 sequence (whole entry): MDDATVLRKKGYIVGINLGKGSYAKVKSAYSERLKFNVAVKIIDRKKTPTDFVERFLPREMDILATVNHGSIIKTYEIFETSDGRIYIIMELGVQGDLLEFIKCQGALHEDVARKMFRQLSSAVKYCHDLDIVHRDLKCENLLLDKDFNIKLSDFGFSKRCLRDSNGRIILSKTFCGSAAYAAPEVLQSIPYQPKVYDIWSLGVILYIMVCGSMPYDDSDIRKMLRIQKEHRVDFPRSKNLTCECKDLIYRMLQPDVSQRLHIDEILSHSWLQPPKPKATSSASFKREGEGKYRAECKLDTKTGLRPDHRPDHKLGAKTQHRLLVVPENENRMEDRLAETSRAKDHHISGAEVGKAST
The following applies: at 0.1 µM.

The target of test [15] is T4, Testis-specific serine/threonine-protein kinase 2 (Homo sapiens). The following applies: at 1 µM.
Test [16] deals with Casein kinase I isoform alpha (Homo sapiens) (UniProt P48729). The following applies: at 0.1 µM.
Test [17] shares this target. The following applies: at 1 µM.
For test [18], the target named is Casein kinase I isoform gamma-1 (Homo sapiens) (UniProt Q9HCP0). The following applies: at 0.1 µM.
For test [19] the target is unchanged. The following applies: at 1 µM.
The target of test [20] is Casein kinase I isoform gamma-2 (Homo sapiens) (UniProt P78368). The following applies: at 0.1 µM.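 Note: values are mean inhibition figures reported as part of the GSK PKIS dataset.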

Broadly, the inhibition is the change of the read-out against control, counted positive when it falls.

Each structure is given as a SMILES string.

Chain of Casein kinase I isoform gamma-1 (Homo sapiens) (Q9HCP0 whole entry, looked up, canonical isoform): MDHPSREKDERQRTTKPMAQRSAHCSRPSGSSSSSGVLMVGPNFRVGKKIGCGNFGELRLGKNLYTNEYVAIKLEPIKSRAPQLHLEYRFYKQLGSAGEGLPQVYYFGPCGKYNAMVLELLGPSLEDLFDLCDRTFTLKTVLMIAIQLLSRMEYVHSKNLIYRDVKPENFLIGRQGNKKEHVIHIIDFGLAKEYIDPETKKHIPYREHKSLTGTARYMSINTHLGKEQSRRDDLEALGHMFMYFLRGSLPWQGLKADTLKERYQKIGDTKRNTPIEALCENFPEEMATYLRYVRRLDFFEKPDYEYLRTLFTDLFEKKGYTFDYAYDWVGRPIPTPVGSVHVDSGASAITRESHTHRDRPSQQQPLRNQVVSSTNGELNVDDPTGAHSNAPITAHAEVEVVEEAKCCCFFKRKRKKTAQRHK
Chain of Casein kinase I isoform alpha (Homo sapiens) (P48729 2-337 limits assumed): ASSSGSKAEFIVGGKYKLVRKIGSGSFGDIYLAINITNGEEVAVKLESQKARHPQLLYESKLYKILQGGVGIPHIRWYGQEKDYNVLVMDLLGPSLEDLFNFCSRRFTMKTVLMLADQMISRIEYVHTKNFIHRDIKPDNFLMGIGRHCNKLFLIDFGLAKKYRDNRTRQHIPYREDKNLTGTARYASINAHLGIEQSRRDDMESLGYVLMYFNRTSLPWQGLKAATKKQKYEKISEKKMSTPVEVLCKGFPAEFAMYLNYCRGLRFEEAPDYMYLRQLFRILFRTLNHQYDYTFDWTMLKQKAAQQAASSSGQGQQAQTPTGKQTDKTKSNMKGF
Chain of Serine/threonine-protein kinase SIK1 (Homo sapiens) (P57059 whole entry): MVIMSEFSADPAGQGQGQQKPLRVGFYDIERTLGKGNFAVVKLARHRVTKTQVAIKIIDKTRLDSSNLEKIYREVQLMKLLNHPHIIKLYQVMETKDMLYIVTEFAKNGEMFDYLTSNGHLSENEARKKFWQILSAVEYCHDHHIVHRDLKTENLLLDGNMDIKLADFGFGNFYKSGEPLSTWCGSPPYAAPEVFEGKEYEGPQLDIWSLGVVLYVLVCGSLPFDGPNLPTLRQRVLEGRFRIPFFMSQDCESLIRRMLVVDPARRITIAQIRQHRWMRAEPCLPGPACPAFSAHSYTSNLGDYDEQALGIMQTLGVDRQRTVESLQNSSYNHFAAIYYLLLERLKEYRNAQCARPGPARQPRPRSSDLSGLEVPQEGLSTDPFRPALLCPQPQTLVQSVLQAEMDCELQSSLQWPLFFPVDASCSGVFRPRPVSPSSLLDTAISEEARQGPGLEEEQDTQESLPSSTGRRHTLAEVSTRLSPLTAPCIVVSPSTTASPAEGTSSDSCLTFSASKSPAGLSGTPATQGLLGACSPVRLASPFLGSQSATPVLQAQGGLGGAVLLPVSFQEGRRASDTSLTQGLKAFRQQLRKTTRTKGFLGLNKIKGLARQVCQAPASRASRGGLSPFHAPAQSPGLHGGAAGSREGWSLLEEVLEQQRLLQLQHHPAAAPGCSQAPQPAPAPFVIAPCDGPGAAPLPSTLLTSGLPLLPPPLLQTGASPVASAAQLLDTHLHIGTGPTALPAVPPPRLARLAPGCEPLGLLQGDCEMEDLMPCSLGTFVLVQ
Chain of Serine/threonine-protein kinase SIK2 (Homo sapiens) (Q9H0K1 whole entry, looked up): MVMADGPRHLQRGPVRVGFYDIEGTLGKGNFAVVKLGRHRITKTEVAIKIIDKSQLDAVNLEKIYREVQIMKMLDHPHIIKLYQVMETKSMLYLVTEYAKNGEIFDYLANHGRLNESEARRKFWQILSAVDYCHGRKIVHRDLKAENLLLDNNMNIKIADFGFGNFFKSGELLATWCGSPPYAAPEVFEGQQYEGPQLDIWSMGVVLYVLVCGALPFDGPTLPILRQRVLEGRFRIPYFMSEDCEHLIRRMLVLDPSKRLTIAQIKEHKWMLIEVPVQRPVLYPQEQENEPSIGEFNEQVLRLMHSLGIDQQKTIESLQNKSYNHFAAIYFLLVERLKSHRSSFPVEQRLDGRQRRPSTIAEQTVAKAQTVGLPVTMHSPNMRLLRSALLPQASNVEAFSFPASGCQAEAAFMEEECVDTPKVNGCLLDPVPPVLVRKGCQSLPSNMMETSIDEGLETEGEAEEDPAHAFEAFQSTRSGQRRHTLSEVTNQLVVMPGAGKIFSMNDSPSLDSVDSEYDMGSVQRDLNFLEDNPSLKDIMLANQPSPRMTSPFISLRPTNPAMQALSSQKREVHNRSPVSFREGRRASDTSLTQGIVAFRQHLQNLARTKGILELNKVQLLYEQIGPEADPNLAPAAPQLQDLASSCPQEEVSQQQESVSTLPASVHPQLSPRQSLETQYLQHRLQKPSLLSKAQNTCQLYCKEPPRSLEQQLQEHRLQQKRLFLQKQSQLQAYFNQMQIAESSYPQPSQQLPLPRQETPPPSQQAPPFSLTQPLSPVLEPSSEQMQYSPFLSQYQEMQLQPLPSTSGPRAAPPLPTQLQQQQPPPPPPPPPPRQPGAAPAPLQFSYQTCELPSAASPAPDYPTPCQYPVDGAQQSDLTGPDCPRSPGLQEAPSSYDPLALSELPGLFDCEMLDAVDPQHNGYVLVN
Chain of Casein kinase I isoform gamma-2 (Homo sapiens) (P78368 whole entry, looked up, canonical isoform): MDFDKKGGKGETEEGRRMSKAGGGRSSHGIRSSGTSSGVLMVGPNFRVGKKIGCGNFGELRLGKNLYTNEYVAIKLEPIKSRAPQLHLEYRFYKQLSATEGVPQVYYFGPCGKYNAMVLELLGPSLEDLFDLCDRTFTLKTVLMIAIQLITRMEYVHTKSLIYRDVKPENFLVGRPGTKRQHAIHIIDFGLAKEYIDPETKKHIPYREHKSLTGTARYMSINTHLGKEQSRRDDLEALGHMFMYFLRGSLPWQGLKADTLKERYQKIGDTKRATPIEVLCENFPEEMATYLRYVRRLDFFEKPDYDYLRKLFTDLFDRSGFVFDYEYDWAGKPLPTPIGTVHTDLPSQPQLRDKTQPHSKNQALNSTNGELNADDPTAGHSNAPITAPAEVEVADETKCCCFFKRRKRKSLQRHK
Chain of Serine/threonine-protein kinase pim-2 (Homo sapiens) (Q9P1W9 whole entry, looked up): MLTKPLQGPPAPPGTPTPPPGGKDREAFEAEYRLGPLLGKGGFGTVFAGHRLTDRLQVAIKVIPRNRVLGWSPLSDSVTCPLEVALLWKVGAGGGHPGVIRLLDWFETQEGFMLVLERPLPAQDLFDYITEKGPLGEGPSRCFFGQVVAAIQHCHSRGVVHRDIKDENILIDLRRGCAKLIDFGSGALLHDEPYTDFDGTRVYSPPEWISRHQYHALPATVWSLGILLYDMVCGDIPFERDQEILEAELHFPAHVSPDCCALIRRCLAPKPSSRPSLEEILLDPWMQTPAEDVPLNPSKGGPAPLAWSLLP

Regarding `NC(=O)c1sc(-n2cnc3ccc(C(F)(F)F)cc32)cc1OCc1ccccc1Br`, the inhibition in test [1] was -0.68%; in test [2] it was 1.1%; in test [3], 0.16%; in [4] it was 1.65%; in [5] it was 2.02%; in [6], 6.13%. Besides, the inhibition was 9.77% in test [7]; 5.75% in test [8]; 9.85% in test [9]; 0.45% in [10]; 2.04% in test [11]; 3.44% in test [12]. In addition, the inhibition in test [13] turned out to be 3.86%; in test [14], 2.62%; in [15], 2.38%; in test [16] it was 0.93%; in [17], 2.88%; in [18] it was 3.36%. Moreover, the inhibition in test [19] worked out at 3.78%; in test [20], 3.03%.

Turning to `COc1cc2c(cc1Nc1nc(Nc3ccsc3C(N)=O)c3cc[nH]c3n1)N(C(=O)CN(C)C)CCC2(C)C`, the inhibition in [1] amounted to 11.9%; in test [2] it was 18.4%; in [3], 68.1%; in test [4] it was 1.65%; in test [5] it was 3.7%; in test [6], 2.02%. Besides, the inhibition amounted to 7.92% in [7]; 7.71% in [8]; 7.78% in [9]; 11.3% in test [10]; 50.7% in [11]; 94.6% in test [12]. In addition, the inhibition amounted to 96.3% in test [13]; 87.4% in test [14]; 94.6% in [15]; 4.27% in [16]; 14.9% in test [17]; 6.43% in [18]. The inhibition in test [19] was 21.1%; in test [20] it was 3.76%.

Take `COc1cc(N2CCN(C(C)C)CC2)ccc1Nc1nc(Nc2ccc(F)cc2C(N)=O)c2cc[nH]c2n1`: the inhibition is 1.98% in [1]; 1.69% in [2]; 19.9% in test [3]; 1.95% in test [4]; 16% in test [5]; 7.46% in test [6]. Besides, the inhibition is 14.3% in test [7]; 3.18% in test [8]; 8.56% in [9]; 3.02% in test [10]; 6.76% in test [11]; 82.8% in test [12]. In addition, the inhibition in test [13] amounted to 95.4%; in test [14], 58.6%; in test [15], 90.8%; in [16] it was 12.4%; in test [17], 58.3%; in test [18], 9.86%. Also, the values for the inhibition in [19] and in test [20] were 42.2% and 7.97%, respectively.

Consider `CCN(CC)S(=O)(=O)c1ccc(OC)c(Nc2ncc(-c3ccccc3)o2)c1`, for which the inhibition came out at 0.18% in test [1]; 2.06% in test [2]; 3.12% in test [3]; 0.51% in test [4]; 0.24% in [5]; 1.24% in [6]. The inhibition in test [7] is 6.72%; in test [8], 3.3%; in [9], 2.83%; in test [10], 1.32%; in test [11] it was 4.22%; in test [12], 0.3%. Besides, the inhibition in test [13] was -0.98%; in [14] it was -0.73%; in test [15], -0.01%; in test [16], 1.13%; in test [17] it was 1.02%; in test [18], 0.91%. Moreover, the inhibition in test [19] is 0.27%; in test [20], 0.3%.

`CCn1c(-c2nonc2N)nc2c(C#CC(C)(C)O)nc(OC[C@H](N)c3ccccc3)cc21`: the inhibition came out at 3.44% in test [1]; 0.83% in test [2]; 4.27% in test [3]; 0.68% in test [4]; 1.6% in test [5]; 3.53% in test [6]. Further, the inhibition in [7] is 7.29%; in test [8], 1.31%; in [9], -1.51%; in [10], 3.75%; in test [11] it was 6.85%; in [12], 7.96%. Further, the inhibition in test [13] stood at 44.1%; in [14], 0.93%; in test [15], 2.24%; in [16], 2.03%; in test [17], 11.4%; in test [18], 1.99%. Moreover, the values for the inhibition in test [19] and in test [20] were 5.61% and 1.71%, respectively.

For `Cc1cccc2c1NC(=O)/C2=N\Nc1ccc(S(N)(=O)=O)cc1`, the inhibition in test [1] was 0.28%; in test [2], -0.05%; in test [3] it was -2.33%; in [4] it was 0.84%; in test [5], -0.06%; in test [6], 6.76%. Also, the inhibition in test [7] is 2.58%; in test [8] it was 7.86%; in test [9], 2.38%; in test [10], 2.84%; in test [11], 3.42%; in test [12], 1.83%. Moreover, the inhibition is 3.05% in test [13]; 0.81% in test [14]; -1.61% in test [15]; 1.01% in test [16]; 4.19% in test [17]; 2.88% in test [18]. Also, the inhibition stood at 3.11% in test [19] and 1.59% in [20].

Consider `Nc1ncc(-c2cccc(S(N)(=O)=O)c2)c2scc(-c3ccc(F)c(Cl)c3)c12`, for which the inhibition came to 0.78% in test [1]; 1.11% in test [2]; 0.91% in test [3]; 1.73% in [4]; 1.77% in test [5]; 20.4% in test [6]. Besides, the inhibition was 61% in test [7]; 9.17% in test [8]; 28.8% in test [9]; 3.75% in [10]; 3.47% in [11]; 3.24% in test [12]. Moreover, the inhibition amounted to 4.96% in [13]; 2.48% in test [14]; 2.51% in [15]; 6.19% in test [16]; 36.5% in test [17]; 2.96% in test [18]. The figures for the inhibition in test [19] and in test [20] were 4.15% and 2.73%, respectively.

The record behind these values is ChEMBL document CHEMBL1961873, “Compounds: GSK PKIS; Assays: Nanosyn kinase panel” (2012).
